Source: PubChem BioAssay AID1224921 (Broad Institute, 2016)
Out of some 1,400 compounds screened, about 350 (25%) were called active. Another 2% or so got no clear call; they are omitted. The list is a sample of the results. Potency and affinity values are given separately. Values without a mark were called inactive. The rule behind the calls is not given here.

Assay: C. difficile growth inhibition, confirmation, 4-point retest (AID 1224921);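 note: plate controls were DMSO wells for no effect and levofloxacin 16 µg/mL wells for full effect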
Settings: Clostridioides difficile clinical isolate growth, OD600, 24 h, stronger effect = lower value; at 30 µM unless noted

Row | SMILES | max activity
1 | CO[C@@H]1CN(C)C(=O)c2cc(NC(=O)Nc3c(C)noc3C)ccc2OC[C@@H](C)N(C(=O)Nc2cccc(Cl)c2)C[C@H]1C | 14.7%
2 | CC(C)NC(=O)N(C)C[C@H]1Oc2c(NC(=O)Nc3ccc(C(F)(F)F)cc3)cccc2C(=O)N([C@@H](C)CO)C[C@H]1C | 34.2% [at 8 µM]
3 | C[C@H](CO)N1C[C@H](C)[C@@H](CN(C)C(=O)NC2CCCCC2)Oc2c(NC(=O)Nc3ccc(F)cc3)cccc2C1=O | 20.1%
4 | C[C@@H]1CN([C@H](C)CO)C(=O)c2cccc(NC(=O)Nc3ccc(C(F)(F)F)cc3)c2O[C@H]1CN(C)C(=O)NC1CCCCC1 | 34.6%
5 | C[C@H](CO)N1C[C@H](C)[C@@H](CN(C)C(=O)NC2CCCCC2)Oc2c(NC(=O)Nc3ccc(C(F)(F)F)cc3)cccc2C1=O | 28.8%
6 | Cc1ccc(-c2cnc3c(c2)C(=O)N([C@@H](C)CO)C[C@@H](C)[C@@H](CN(C)C(=O)c2cccc(F)c2)O3)cc1 | 28.4%
7 | CC(C)[C@H](C)NC(=O)N(C)C[C@@H]1OCc2ccccc2-c2ccccc2C(=O)N([C@@H](C)CO)C[C@H]1C | -10.9% [at 1.95 µM]
8 | CO[C@H]1CN(C)C(=O)c2ccc(NS(=O)(=O)c3ccc(C)cc3)cc2OC[C@@H](C)N(C(=O)NC(C)C)C[C@H]1C | 6.95%
9 | C[C@@H]1CN([C@H](C)CO)S(=O)(=O)c2ccc(C#CCC3CCCC3)cc2O[C@@H]1CN(C)C(=O)CC1CC1 | 36.7%
10 | Cc1noc(C)c1NC(=O)N[C@@H]1CC[C@H](CC(=O)Nc2ccc(-c3ccccc3)cc2)O[C@@H]1CO | 42%
11 | CCN1C[C@@H](C)[C@H](OC)CN(C)C(=O)c2cc(NC(=O)NC(C)C)ccc2OC[C@H]1C | 16.9%
12 | CC(C)CC#Cc1ccc2c(c1)O[C@H](CN(C)Cc1cccnc1)[C@H](C)CN([C@@H](C)CO)S2(=O)=O | 26.5%
13 | N#C[C@H]1[C@H](c2ccc(C#Cc3ccccc3F)cc2)[C@@H](CO)N1C(=O)C1CCCCC1 | 15.2% [at 1.95 µM]
14 | CCC(=O)Nc1ccc2c(c1)OC[C@@H](C)N(Cc1ccccc1)C[C@H](C)[C@@H](OC)CN(C)C2=O | 21.5%
15 | COc1ccc(CN(C)C[C@H]2OCCCC[C@H](C)Oc3ccc(NC(=O)Nc4ccc(C(F)(F)F)cc4)cc3C(=O)N([C@H](C)CO)C[C@H]2C)cc1 | 38.6% [at 1.95 µM]
16 | COc1ccc(CN(C)C[C@H]2OCCCC[C@H](C)Oc3ccc(NC(=O)Nc4ccc(C(F)(F)F)cc4)cc3C(=O)N([C@H](C)CO)C[C@@H]2C)cc1 | 35.8%
17 | COc1ccc(CN(C)C[C@H]2OCCCC[C@@H](C)Oc3ccc(NC(=O)Nc4ccc(C(F)(F)F)cc4)cc3C(=O)N([C@@H](C)CO)C[C@H]2C)cc1 | 38.8% [at 1.95 µM]
18 | COc1ccc(CN(C)C[C@@H]2OCCCC[C@@H](C)Oc3ccc(NC(=O)Nc4ccc(C(F)(F)F)cc4)cc3C(=O)N([C@H](C)CO)C[C@H]2C)cc1 | 35.6% [at 8 µM]
19 | COc1ccc(CN(C)C[C@@H]2OCCCC[C@H](C)Oc3ccc(NC(=O)Nc4ccc(C(F)(F)F)cc4)cc3C(=O)N([C@@H](C)CO)C[C@H]2C)cc1 | 21.3% [at 8 µM]

Row | SMILES | max activity
20 | COc1ccc(CN(C)C[C@@H]2OCCCC[C@H](C)Oc3ccc(NC(=O)Nc4ccc(F)cc4)cc3C(=O)N([C@@H](C)CO)C[C@H]2C)cc1 | 23.6%
21 | COc1cccc(C#Cc2ccc([C@H]3[C@@H](CO)N(C(=O)C4CC4)[C@H]3C#N)cc2)c1 | 19.6%
22 | CO[C@@H]1CN(C)C(=O)c2cc(NC(=O)c3ccccc3)ccc2OC[C@H](C)N(C)C[C@H]1C | 6.89% [at 8 µM]
23 | CO[C@@H]1CN(C)C(=O)c2cc(NS(=O)(=O)c3cn(C)cn3)ccc2OC[C@@H](C)N(Cc2cccc(Cl)c2)C[C@H]1C | 31.5%
24 | C[C@H](CO)N1C[C@H](C)[C@@H](CN(C)C(=O)NC2CCCCC2)Oc2c(NC(=O)Nc3cccc4ccccc34)cccc2C1=O | 61.2%
25 | C[C@@H]1CCCCO[C@@H](CN(C)Cc2ccc3c(c2)OCO3)[C@H](C)CN([C@H](C)CO)C(=O)c2cc(NC(=O)Nc3ccc(F)cc3)ccc2O1 | 18%
26 | CCCN1C[C@@H](C)[C@H](OC)CN(C)C(=O)c2cc(NC(=O)Nc3cccc(OC)c3)ccc2OC[C@H]1C | -7.34% [at 1.95 µM]
27 | CCCN1C[C@@H](C)[C@H](OC)CN(C)C(=O)c2ccc(NC(=O)Nc3c(C)noc3C)cc2OC[C@@H]1C | 21.5%
28 | CCCN1C[C@@H](C)[C@H](OC)CN(C)C(=O)c2ccc(NC(=O)CC)cc2OC[C@@H]1C | 3.36%
29 | COc1ccc(NC(=O)Nc2ccc3c(c2)[C@@H]2C[C@@H](CC(=O)NCc4ccccc4F)O[C@H](CO)[C@@H]2O3)cc1 | -14.3%
30 | C[C@@H]1CN([C@@H](C)CO)C(=O)c2cccc(NS(=O)(=O)c3ccc(Cl)cc3)c2O[C@@H]1CN(C)Cc1ccc(C(F)(F)F)cc1 | 20.4% [at 1.95 µM]
31 | COc1ccc(CN(C)C[C@H]2OCCCC[C@@H](C)Oc3ccc(NC(=O)Nc4ccc5c(c4)OCO5)cc3C(=O)N([C@H](C)CO)C[C@H]2C)cc1 | 17.6%
32 | Cc1ccc(S(=O)(=O)Nc2ccc3c(c2)C(=O)N([C@@H](C)CO)C[C@H](C)[C@@H](CN(C)Cc2ccc(Cl)c(Cl)c2)OCCCC[C@@H](C)O3)cc1 | 8.85%
33 | C[C@@H]1CN([C@@H](C)CO)C(=O)c2cc(NC(=O)Nc3ccc(F)cc3)ccc2O[C@@H](C)CCCCO[C@H]1CN(C)Cc1ccc2c(c1)OCO2 | 20.9%
34 | C[C@H](CO)N1C[C@H](C)[C@@H](CN(C)Cc2ccc3c(c2)OCO3)OCCCC[C@H](C)Oc2ccc(NC(=O)Nc3ccc4c(c3)OCO4)cc2C1=O | 12.4%
35 | C[C@@H]1CCCCO[C@@H](CN(C)Cc2ccc3c(c2)OCO3)[C@H](C)CN([C@@H](C)CO)C(=O)c2cc(NC(=O)Nc3ccc4c(c3)OCO4)ccc2O1 | 14.9%
36 | CCCN(C)C[C@H]1OCCCC[C@H](C)Oc2ccc(NS(=O)(=O)c3c(C)noc3C)cc2C(=O)N([C@@H](C)CO)C[C@@H]1C | 19% [at 8 µM]
37 | COc1ccc(CN(C)C[C@H]2OCCCC[C@H](C)Oc3ccc(NC(=O)Nc4ccc5c(c4)OCO5)cc3C(=O)N([C@H](C)CO)C[C@H]2C)cc1 | 21.6%
38 | Cc1ccc(S(=O)(=O)Nc2ccc3c(c2)C(=O)N([C@H](C)CO)C[C@@H](C)[C@H](CN(C)Cc2ccc(Cl)c(Cl)c2)OCCCC[C@H](C)O3)cc1 | 39% [at 1.95 µM]
